What is called AC50 is the midpoint of the concentration-response curve, whichever way the signal moves.

Records with an inconclusive call do not appear. Activity calls are given as the source filed them. The calls were made as follows: active = hit-call score of the fitted dose curve at least 0.9, where 1 is the maximum; inconclusive = response in the unintended direction; inactive = score below 0.9.

Chain of human Dopamine Transporter (DAT), SLC6A3 (gene 6531) (Q01959 whole entry, looked up): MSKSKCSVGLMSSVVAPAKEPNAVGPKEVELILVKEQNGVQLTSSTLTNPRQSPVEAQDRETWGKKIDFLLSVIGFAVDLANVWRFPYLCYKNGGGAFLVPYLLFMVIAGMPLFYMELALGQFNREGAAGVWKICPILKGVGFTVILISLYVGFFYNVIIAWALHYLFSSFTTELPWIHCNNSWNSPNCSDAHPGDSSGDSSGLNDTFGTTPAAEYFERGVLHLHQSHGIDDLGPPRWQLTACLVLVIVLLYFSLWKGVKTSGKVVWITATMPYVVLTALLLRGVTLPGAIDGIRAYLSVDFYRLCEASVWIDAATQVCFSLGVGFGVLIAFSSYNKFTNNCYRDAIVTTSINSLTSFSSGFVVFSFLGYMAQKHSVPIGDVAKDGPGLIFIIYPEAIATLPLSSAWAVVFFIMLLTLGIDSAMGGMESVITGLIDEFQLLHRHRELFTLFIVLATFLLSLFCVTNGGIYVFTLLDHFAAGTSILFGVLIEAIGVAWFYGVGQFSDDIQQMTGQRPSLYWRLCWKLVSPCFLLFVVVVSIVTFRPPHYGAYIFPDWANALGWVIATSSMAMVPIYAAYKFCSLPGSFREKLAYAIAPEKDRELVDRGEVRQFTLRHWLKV
Chain of human Serotonin Transporter (SERT), SLC6A4 (gene 6532) (P31645 whole entry, looked up): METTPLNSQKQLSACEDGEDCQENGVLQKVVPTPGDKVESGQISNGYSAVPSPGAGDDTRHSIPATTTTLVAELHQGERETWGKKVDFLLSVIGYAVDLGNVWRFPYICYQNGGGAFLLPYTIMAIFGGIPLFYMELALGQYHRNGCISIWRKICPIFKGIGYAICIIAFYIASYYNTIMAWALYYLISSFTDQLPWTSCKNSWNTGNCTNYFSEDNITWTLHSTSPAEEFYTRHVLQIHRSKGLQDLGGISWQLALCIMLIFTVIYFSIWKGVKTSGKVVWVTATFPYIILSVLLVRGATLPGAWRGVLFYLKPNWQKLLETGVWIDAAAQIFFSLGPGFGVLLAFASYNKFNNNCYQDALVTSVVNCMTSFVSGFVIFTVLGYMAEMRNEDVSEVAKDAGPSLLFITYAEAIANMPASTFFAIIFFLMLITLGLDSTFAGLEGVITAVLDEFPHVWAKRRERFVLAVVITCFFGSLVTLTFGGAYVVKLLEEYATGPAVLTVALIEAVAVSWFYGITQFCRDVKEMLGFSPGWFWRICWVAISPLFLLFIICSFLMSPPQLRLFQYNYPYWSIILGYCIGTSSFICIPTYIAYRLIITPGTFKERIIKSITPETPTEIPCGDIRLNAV
Chain of Norway rat Vesicular Monoamine Transporter (VMAT2), neurotransmitter transporter, Slc18a2 (gene 25549) (Q01827 whole entry, looked up): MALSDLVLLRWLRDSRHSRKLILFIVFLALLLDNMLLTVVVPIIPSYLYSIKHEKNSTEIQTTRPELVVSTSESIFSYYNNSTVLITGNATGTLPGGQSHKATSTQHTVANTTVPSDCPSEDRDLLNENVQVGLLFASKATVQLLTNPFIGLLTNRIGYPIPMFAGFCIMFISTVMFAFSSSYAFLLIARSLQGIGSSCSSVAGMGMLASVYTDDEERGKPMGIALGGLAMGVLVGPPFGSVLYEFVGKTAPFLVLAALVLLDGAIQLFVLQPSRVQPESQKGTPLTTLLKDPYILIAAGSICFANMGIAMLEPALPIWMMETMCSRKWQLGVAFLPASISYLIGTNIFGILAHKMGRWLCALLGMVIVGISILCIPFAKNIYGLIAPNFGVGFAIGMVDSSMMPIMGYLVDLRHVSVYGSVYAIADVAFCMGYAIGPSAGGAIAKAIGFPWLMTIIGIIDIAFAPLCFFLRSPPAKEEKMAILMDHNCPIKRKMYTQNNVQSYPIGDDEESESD

One test concerns the target human Serotonin Transporter (SERT), SLC6A4 (gene 6532) (UniProt P31645). The experiment in a line: NVS_TR_hSERT: NovaScreen (NVS) Transporter Assay for human Serotonin Transporter (SERT) (AID 2283372). The method in brief:
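Radioligand binding to native SERT in human platelet membranes, read by filter-based scintillation counting 1 h after dosing. Primary screen in duplicate at 25 uM; actives followed up in concentration series; loss of signal versus DMSO baseline.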
Take `C[N+]1(C)CCCCC1`: the outcome was inactive. As to `CC(C)=CC1C(C(=O)OCN2C(=O)C3=C(CCCC3)C2=O)C1(C)C` (centres undefined), the compound was classed as inactive. On the same count and under the same terms, the entry for `CCCOCC(=Nc1ccc(Cl)cc1C(F)(F)F)n1ccnc1` is “inactive”.

The next test concerns the target human Dopamine Transporter (DAT), SLC6A3 (gene 6531) (UniProt Q01959). The experiment in a line: NVS_TR_hDAT: NovaScreen (NVS) Transporter Assay for human Dopamine Transporter (DAT) (AID 2283374).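 Also: activity means loss of bound radioligand signal relative to DMSO.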 The method in brief: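 Cell-free radioligand binding to extracted human DAT protein, read 1 h after dosing by filter-based scintillation counting. Loss of specific binding scored against DMSO baseline; primary screen in duplicate at 25 uM, actives then run in concentration series.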
In the case of `CC[C@H](C)[C@H]1O[C@]2(C=C[C@@H]1C)C[C@@H]1C[C@@H](C/C=C(\C)[C@@H](O[C@H]3C[C@H](OC)[C@@H](O[C@H]4C[C@H](OC)[C@@H](NC)[C@H](C)O4)[C@H](C)O3)[C@@H](C)/C=C/C=C3\CO[C@@H]4[C@H](O)C(C)=C[C@@H](C(=O)O1)[C@]34O)O2`, the result was inactive. Take `C#CCC1=C(C)C(OC(=O)C2C(C=C(C)C)C2(C)C)CC1=O` (centres undefined): the AC50 is 12 µM (active). The same measure, in the same setting: in the case of `CC1(C(=O)Nc2ccc(O)c(Cl)c2Cl)CCCCC1` it was 4.68 µM (active).

Consider `CC(C)=CC1C(C(=O)OCN2C(=O)C3=C(CCCC3)C2=O)C1(C)C` (centres undefined), for which the compound was classed as inactive. Same read-out and setting: in the case of `O=[N+]([O-])c1cc(C(F)(F)F)c(Cl)c([N+](=O)[O-])c1Nc1ncc(C(F)(F)F)cc1Cl` it was “inactive”. Turning to `CC(C)[C@H](C(=O)O[C@H](C#N)c1cccc(Oc2ccccc2)c1)c1ccc(Cl)cc1`, the concentration at half-maximal activity (AC50) was 16.2 µM (active). On the same count and under the same terms, in the case of `CCC(=O)Nc1ccc(Cl)c(Cl)c1` it was 6.22 µM (active); in that of `FC(F)C(F)(F)OCC(Cn1cncn1)c1ccc(Cl)cc1Cl` (centres undefined), 7.59 µM (active); in that of `C[Si](Cn1cncn1)(c1ccc(F)cc1)c1ccc(F)cc1`, 9.33 µM (active). The same measure, in the same setting: the figure for `CCCOCC(=Nc1ccc(Cl)cc1C(F)(F)F)n1ccnc1` is 10.2 µM (active). In the case of `C=C(C)[C@H]1Cc2c(ccc3c2O[C@@H]2COc4cc(OC)c(OC)cc4[C@@H]2C3=O)O1`, the compound was called inactive. The same measure, in the same setting: in the case of `CC(COc1ccc(Oc2ccccc2)cc1)Oc1ccccn1` (centres undefined) it was “inactive”.

The target of another test is Norway rat Vesicular Monoamine Transporter (VMAT2), neurotransmitter transporter, Slc18a2 (gene 25549) (UniProt Q01827). The experiment in a line: NVS_TR_rVMAT2: NovaScreen (NVS) Transporter Assay for Norway rat Vesicular Monoamine Transporter (VMAT2), neurotransmitter transporter (AID 2283376).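 Also: actives lower the bound radioligand signal below the DMSO level.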 The procedure:
NVS_TR_rVMAT2 is a biochemical, single-readout assay that uses extracted gene-proteins from Rat forebrain in a tissue-based cell-free assay. Measurements were taken 1 hour after chemical dosing in a 96-well plate.NVS_TR_rVMAT2 is one of one assay component(s) measured or calculated from the NVS_TR_rVMAT2 assay. It is designed to make measurements of radioligand binding, a form of binding reporter, as detected with scintillation counting signals by Filter-based radiodetection technology.Data from the assay component NVS_TR_rVMAT2 was analyzed into 1 assay endpoint. This assay endpoint, NVS_TR_rVMAT2, was analyzed in the positive analysis fitting direction relative to DMSO as the negative control and baseline of activity. Using a type of binding reporter, loss-of-signal activity can be used to understand changes in the binding as they relate to the gene Slc18a2. Furthermore, this assay endpoint can be referred to as a primary readout, because the performed assay has only produced 1 assay endpoint. To generalize the intended target to other relatable targets, this assay endpoint is annotated to the transporter intended target family, where the subfamily is vesicular transporter.
Binding assays used specific radioligands (tritiated, iodinated) with non-radioactive competitive displacement ligands in agonist or antagonist protocols (as indicated) and various reference compounds and inhibitors to titrate specific binding to receptors and transporters. Most enzyme assays (CYPs, kinases, phosphatases, proteases, HDACs) used recombinant protein and specific substrates (fluorescence mostly, some colorimetric and radioactive) and inhibitors, followed by a biochemical separation of substrate and product. All assays for the biochemical HTS were initially run in duplicate at a single concentration (10 uM for CYP450 assays and 25 uM for all others). […] Each assay was run with positive and negative controls, and concurrent controls on every plate. The follow-up (secondary) screen tested active chemical-pairs in concentration series, as well as a few additional assays not tested in the primary screen, some selected negative inactives, and several cases re-run in the concentration series for confirmatory purposes.
For the compound `CC[C@H](C)[C@H]1O[C@]2(C=C[C@@H]1C)C[C@@H]1C[C@@H](C/C=C(\C)[C@@H](O[C@H]3C[C@H](OC)[C@@H](O[C@H]4C[C@H](OC)[C@@H](NC)[C@H](C)O4)[C@H](C)O3)[C@@H](C)/C=C/C=C3\CO[C@@H]4[C@H](O)C(C)=C[C@@H](C(=O)O1)[C@]34O)O2`, the concentration at half-maximal activity (AC50) is 4.68 µM (active). The same measure, in the same setting: the figure for `CCC(=O)Nc1ccc(Cl)c(Cl)c1` is 23.3 µM (active); for `C[Si](Cn1cncn1)(c1ccc(F)cc1)c1ccc(F)cc1` it is 14.1 µM (active). For `CCCOCC(=Nc1ccc(Cl)cc1C(F)(F)F)n1ccnc1`, the result was inactive.
